Laboratory results published in PubChem BioAssay (NCATS).
“And” between values parts separate entries of the source, which are not always exact repeats. Equal entries are not always repeated. Results filed as inconclusive are left out. The source made the active and inactive calls. Unless noted, calls follow the shape of the dose curve; as a rule, active = well fitted curve in the direction sought with a large enough effect; inconclusive = small, poorly fitted or top-dose-only effect, or another doubt; inactive = no such curve, though single readings can be large; an effect the other way counts as inactive or inconclusive.

Legend:
[1] = Cell Viability - HepG2 (AID 433; calls by dose curve;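 also: potency is read from the fitted curve at half-maximal effect; cells exposed to compound for 40 hours; potency for ATP loss meaning cytotoxicity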); conditions: qHTS
Outline: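 In this qHTS format, a 40 h, 37 °C compound incubation of HepG2 cells in complete medium precedes a 20 min CellTiter-Glo step at room temperature. Tamoxifen and doxorubicin serve as positive controls; Hill-equation fits yield AC50.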

[2] = Cell Viability - MRC5 (AID 434; calls by dose curve;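 also: potency is read from the fitted curve at half-maximal effect; cells exposed to compound for 40 hours at 37 °C; potency reflects cytotoxicity seen as loss of intracellular ATP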); conditions: MRC5 lung fibroblast viability, qHTS
Outline: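 ATP luminescence read-out (CellTiter-Glo, 20 min RT) after 40 hr, 37 °C compound exposure of 1500 MRC5 cells/well. Data normalized to DMSO (basal) and 100 uM tamoxifen (100% inhibition); AC50 from standard Hill equation.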

[3] = molecular target: Mitogen-activated protein kinase 10 (Mus musculus) (UniProt Q61831); assay: JNK3 AlphaScreen Assay (AID 530; active = well fitted curve in either direction with a large enough effect, not every such curve was filed as active;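 also: kinase came from lysate of stimulated human HepG2 cells; signal reports phosphorylation of biotinylated GST-cJun 1-79 at Ser73 with 10 µM ATP; % is scaled to controls: 0 for no effect and ±100 for the full control effect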); conditions: JNK3 lysate, c-Jun phosphorylation; series mostly up to 57.1 µM
Outline: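 HepG2 lysate (IL-1b/TNFa pre-activated) + biotin-GST-cJun 1-79 + anti-pSer73 cJun; cpd titration, 15 min RT; ATP 10 uM start; Tris pH 7.6, MgCl2, DTT, vanadate; beads in EDTA buffer; AlphaScreen.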

[4] = Cell Viability - Mesenchymal (AID 546); conditions: mesenchymal cells viability, qHTS; series mostly up to 91.7 µM;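 also: cells exposed to compound for 40 hours before reading; 0% = DMSO only and -100% = 100 µM tamoxifen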
Outline: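 Human renal mesenchymal cells (glomerulus-derived), 1000 cells/well, 5 hr 37 °C pre-incubation; compound 40 hr, 37 °C; CellTiter-Glo, 20 min RT; luminescence; AC50 via Hill equation.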

[5] = Cellular Toxicity (caspase-3) HUV-EC-C (AID 656); conditions: HUV-EC-C cells, caspase-3 activation (apoptosis), vehicle = 0, 100 µM tamoxifen = 100%; series mostly up to 92.2 µM;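 also: 0% = DMSO basal and 100% = 100 µM tamoxifen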
Outline: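 Concentration-dependent caspase 3/7 induction was assessed in HUV-EC-C cells exposed for 16 hours. Data scaled between DMSO and tamoxifen (100 uM) controls.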

[6] = Cellular Toxicity (caspase-3) H-4-II-E (AID 663); conditions: H-4-II-E rat hepatoma; Potency: caspase-3 activation; series mostly up to 92.2 µM;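 also: cells exposed to compound for 16 hr before readout; 0% = DMSO basal and 100% = 100 µM tamoxifen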
Outline: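 H-4-II-E rat hepatoma, 1500 cells/well, 5 hr settle at 37 °C; compound 16 hr, 37 °C, complete medium; Caspase-Glo 3/7, 20 min RT; luminescence. DMSO = 0%, 100 uM tamoxifen = 100%; Hill-equation AC50.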

[7] = MultiTox-Fluor Cytotoxicity Assay - LYMP1-002 - Dead Cells (AID 960); conditions: LYMP1-002 lymphoblastoid cells, dead-cell protease fluorescence; series mostly up to 46.1 µM;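 also: 0% = DMSO and 100% = tetraoctylammonium bromide; nearly all actives have a fitted effect of over 60% in size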
Outline: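 Readout: fluorescence at 485/520 from cell-impermeant bis-AAF-R110 cleaved by proteases leaking from damaged cells. LYMP1-002 lymphoblastoid line, 16 hr compound treatment at 37 C, concentration-response in qHTS format; Hill-equation AC50 values.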

[8] = MultiTox-Fluor Cytotoxicity Assay - LYMP1-003 - Live Cells (AID 962); conditions: LYMP1-003 lymphoblastoid cells, MultiTox-Fluor live-cell protease fluorescence; series mostly up to 92.2 µM;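 also: cells exposed to compound for 16 hours at 37 °C; 0% = DMSO only and full loss = 92 µM tetraoctylammonium bromide; cytotoxic hits lower the live-cell protease signal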
Outline: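 Readout: live-cell fluorescence (Ex/Em=405/510) from GF-AFC cleavage after 60 min MultiTox-Fluor reagent at room temperature. Lymphoblastoid LYMP1-003 cells, 16 hr compound treatment, 37 C. Concentration-response fitted to standard Hill equation for AC50.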

[9] = Cell Viability - LYMP2-005 (AID 967); conditions: LYMP2-005 lymphoblastoid cell viability; series mostly up to 92.2 µM;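 also: plate controls were DMSO only for no effect and 92 µM tetraoctylammonium bromide control for full effect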
Outline: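 Luciferase-based ATP quantitation served as the viability measure in human lymphoblastoid LYMP2-005 cells exposed to test compounds for 24 h at 37 C in complete culture medium. Potency (AC50) was obtained by fitting concentration-response curves with the Hill equation.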

[10] = Cell Viability - LYMP2-021 (AID 974); conditions: LYMP2-021 lymphoblastoid cells viability; series mostly up to 92.2 µM;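 also: compound exposure lasts 24 hours at 37 °C; % is scaled to controls: 0 for no effect and ±100 for the full control effect; nearly all actives have a fitted effect of over 55% in size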
Outline: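 ATP luminescence (CellTiter-Glo, 30 min RT) after 24 h compound exposure at 37 C; 2500 human lymphoblastoid cells/well, 5 h settle beforehand. Cytotoxicity = concentration-dependent ATP drop, AC50 by Hill fit.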

[11] = Cell Viability - LYMP2-023 (AID 975); conditions: LYMP2-023 lymphoblastoid cell viability; series mostly up to 92.2 µM;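 also: cellular ATP measured by luciferase luminescence as viability proxy; plate controls were DMSO only for no effect and 92 µM tetraoctylammonium bromide control for full effect; nearly all actives have a fitted effect of over 55% in size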
Outline: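 CellTiter-Glo luminescence after 30 min at room temperature; decrease in intracellular ATP reflects toxicity. Cells: human lymphoblastoid line, 2500/well, 24 hr compound exposure at 37 C. AC50 fitted to standard Hill equation from concentration-response.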

[12] = Cell Viability - LYMP2-006 (AID 978); conditions: LYMP2-006 lymphoblastoid cell viability, qHTS; series mostly up to 92.2 µM; also: % is scaled to controls: 0 for no effect and ±100 for the full control effect; nearly all actives have a fitted effect of over 60% in size
Outline: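 In this cytotoxicity screen, the human lymphoblastoid line grew in complete medium with test compounds for 24 hr at 37 C. Cellular ATP served as the viability signal.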

[13] = Cell Viability - LYMP2-007 (AID 979); conditions: LYMP2-007 lymphoblastoid cell viability; series mostly up to 92.2 µM;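 also: cells exposed to compound for 24 h before reading; 0% = DMSO only and the negative end = 92 µM tetraoctylammonium bromide; nearly all actives have a fitted effect of over 60% in size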
Outline: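 qHTS cytotoxicity: 2500 cells/well, 5 hr 37 C settle, compound 24 hr 37 C, CellTiter-Glo 30 min RT, luminescence. Decrease in ATP = toxicity. AC50 by standard Hill equation; tetraoctylammonium bromide positive control.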

[14] = molecular target: Retinoic acid receptor RXR-alpha (Homo sapiens) (UniProt P19793); assay: qHTS assay for small molecule agonists of retinoid X receptor alpha signaling (AID 588544; calls by dose curve;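 also: 0% = DMSO basal wells and 100% = reference agonist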); conditions: HEK293T RXRa-UAS-bla, beta-lactamase reporter, 18 h; series mostly up to 76.7 µM
[15] = molecular target: Thyroid hormone receptor beta (Homo sapiens) (UniProt P10828); assay: qHTS assay for small molecule agonists of thyroid hormone receptor beta signaling (AID 588545; calls by dose curve;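 also: 0% = DMSO only and 100% = 10 nM T3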); conditions: TR-UAS-bla GripTite HEK 293, beta-lactamase ratio, agonist mode, 18 h; series mostly up to 76.7 µM
Outline: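 Compounds were tested as agonists in TR-UAS-bla-GripTite HEK 293 cells. After 18 hrs at 37 C, CCF4 substrate was added and fluorescence read after 2 hrs at room temperature.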

[16] = molecular target: Thyroid hormone receptor beta (Homo sapiens) (UniProt P10828); assay: qHTS assay for small molecule antagonists of thyroid hormone receptor beta signaling (AID 588547; active = well fitted inhibition curve with a large enough effect in the signal ratio, with a control signal flat, not every such curve was filed as active; the % refers to the signal ratio;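 also: cells stimulated with 0.4 nM T3 agonist during compound exposure; % is scaled to controls: 0 for no effect and ±100 for the full control effect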); conditions: TR-UAS-bla HEK293, beta-lactamase ratio, antagonist mode, 18 h
Outline: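 TR-UAS-bla GripTite HEK293 cells in 2% charcoal/dextran FBS medium; compounds 0.59 nM to 92 uM with T3 at 0.4nM final, 18 h at 37 C. Beta-lactamase read by CCF4 fluorescence (460/530 nm); Hill fits gave IC50 and efficacy.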

[17] = molecular target: Nuclear receptor subfamily 1 group I member 2 (Rattus norvegicus) (UniProt Q9R1A7); assay: qHTS assay for small molecule activators of the rat pregnane X receptor (rPXR) signaling pathway (AID 651751; call rule not given here; also: 0% is about no effect); conditions: rPXR reporter cells, luciferase (One-Glo), 24 h
[18] = qHTS assay for small molecule activators of the human pregnane X receptor (PXR) signaling pathway (AID 720659; call rule not given here; also: 0% is about no effect); conditions: DPX-2 HepG2 CYP3A4-luciferase, 24 h; series mostly up to 92.3 µM
[19] = Cellular Toxicity (caspase-3) SK-N-SH (AID 661); conditions: SK-N-SH caspase-3 activation, qHTS; series mostly up to 91.7 µM;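 also: 0% = DMSO basal and 100% = 10 µM staurosporine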
Outline: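 Luminescent Caspase-Glo 3/7 read-out after 16 hr compound exposure of SK-N-SH neuroblastoma cells at 37 °C. Signal increase normalized to DMSO (basal) and 10 uM staurosporine (100%); AC50 from Hill equation fits of qHTS concentration-response data.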

[20] = molecular target: Vitamin D3 receptor (Homo sapiens) (UniProt P11473); assay: qHTS assay for small molecule antagonists of vitamin D receptor signaling (AID 588541; calls by dose curve;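 also: receptor activated by calcitriol during compound treatment; % is scaled to controls: 0 for no effect and ±100 for the full control effect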); conditions: HEK293T VDR-UAS-bla, beta-lactamase ratio, antagonist mode; series mostly up to 76.7 µM
Outline: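 VDR-UAS-bla HEK293T cells in 2% charcoal-stripped FBS were stimulated with 1-alpha,25-dihydroxyvitamin D3 (3 nM final) plus compound for 16 h at 37 C. The beta-lactamase CCF4 readout was normalized to 50 nM agonist and DMSO, and Hill fits gave IC50.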

Chain of Retinoic acid receptor RXR-alpha (Homo sapiens) (P19793 whole entry, looked up): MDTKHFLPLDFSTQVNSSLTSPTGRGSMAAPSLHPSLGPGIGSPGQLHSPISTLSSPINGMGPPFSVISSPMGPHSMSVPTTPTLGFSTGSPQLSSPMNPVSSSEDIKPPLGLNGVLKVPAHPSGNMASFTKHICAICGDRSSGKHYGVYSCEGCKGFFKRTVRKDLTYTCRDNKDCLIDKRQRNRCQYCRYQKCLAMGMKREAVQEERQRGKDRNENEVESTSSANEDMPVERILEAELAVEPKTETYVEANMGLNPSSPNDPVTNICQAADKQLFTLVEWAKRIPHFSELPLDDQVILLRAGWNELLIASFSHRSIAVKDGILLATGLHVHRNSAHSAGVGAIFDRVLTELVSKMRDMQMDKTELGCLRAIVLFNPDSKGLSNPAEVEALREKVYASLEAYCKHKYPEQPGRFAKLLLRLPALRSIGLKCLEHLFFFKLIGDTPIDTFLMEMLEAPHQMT
Chain of Vitamin D3 receptor (Homo sapiens) (P11473 whole entry, looked up): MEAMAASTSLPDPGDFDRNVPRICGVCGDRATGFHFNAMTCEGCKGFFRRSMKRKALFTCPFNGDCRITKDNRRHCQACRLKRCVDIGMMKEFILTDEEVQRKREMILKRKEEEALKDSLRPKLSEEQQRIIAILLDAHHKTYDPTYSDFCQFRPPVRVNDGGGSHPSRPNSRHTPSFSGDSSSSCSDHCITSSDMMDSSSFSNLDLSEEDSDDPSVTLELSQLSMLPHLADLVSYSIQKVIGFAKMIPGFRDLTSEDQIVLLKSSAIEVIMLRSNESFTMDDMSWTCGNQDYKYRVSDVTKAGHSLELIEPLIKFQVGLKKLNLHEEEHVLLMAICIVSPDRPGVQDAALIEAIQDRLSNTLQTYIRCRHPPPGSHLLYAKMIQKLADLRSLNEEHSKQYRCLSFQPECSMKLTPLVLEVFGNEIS
Chain of Nuclear receptor subfamily 1 group I member 2 (Rattus norvegicus) (Q9R1A7 whole entry, looked up): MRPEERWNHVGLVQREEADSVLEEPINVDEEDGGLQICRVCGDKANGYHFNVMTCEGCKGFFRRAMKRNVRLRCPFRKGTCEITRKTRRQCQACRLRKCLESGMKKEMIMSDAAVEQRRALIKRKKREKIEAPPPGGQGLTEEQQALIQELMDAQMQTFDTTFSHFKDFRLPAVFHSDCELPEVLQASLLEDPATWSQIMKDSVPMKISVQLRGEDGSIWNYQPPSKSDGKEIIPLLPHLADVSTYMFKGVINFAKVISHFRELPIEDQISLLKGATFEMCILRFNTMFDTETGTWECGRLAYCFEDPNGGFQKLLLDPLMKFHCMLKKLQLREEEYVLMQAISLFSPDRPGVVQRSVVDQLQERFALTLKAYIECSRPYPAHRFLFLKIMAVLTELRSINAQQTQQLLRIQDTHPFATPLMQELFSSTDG
Chain of Thyroid hormone receptor beta (Homo sapiens) (P10828 whole entry, looked up): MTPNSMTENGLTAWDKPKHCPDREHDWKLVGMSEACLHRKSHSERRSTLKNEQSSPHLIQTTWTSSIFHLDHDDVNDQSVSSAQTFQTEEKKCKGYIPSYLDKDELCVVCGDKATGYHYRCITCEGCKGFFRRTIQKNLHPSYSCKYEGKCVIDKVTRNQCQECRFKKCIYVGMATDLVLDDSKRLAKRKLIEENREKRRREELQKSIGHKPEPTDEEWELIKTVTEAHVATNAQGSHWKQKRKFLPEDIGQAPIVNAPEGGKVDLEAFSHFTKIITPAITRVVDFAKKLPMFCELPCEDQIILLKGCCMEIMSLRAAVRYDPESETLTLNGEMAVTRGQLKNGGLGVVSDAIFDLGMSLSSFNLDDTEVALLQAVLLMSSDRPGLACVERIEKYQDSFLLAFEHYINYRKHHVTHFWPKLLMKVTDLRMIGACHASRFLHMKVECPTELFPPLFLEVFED

O=[N+]([O-])c1ccccc1-c1ccccc1
inactive: Potency [1] > 92 µM | Potency [2] > 92 µM | Potency [3] | Potency [4] | outcome [5] | Potency [6] | Potency [7] | outcome [8] | Potency [9] | Potency [10] | Potency [11] | Potency [12] | Potency [13] | outcome [14] | Potency [15] | activity change % (negative = inhibition) [16] -0.648% | max response [17] 0.722% | outcome [18]

CCC/C=N/O
inactive: Potency [1] > 92 µM | Potency [2] > 92 µM | Potency [3] | Potency [4] | outcome [5] | Potency [19] | Potency [6] | Potency [7] | outcome [8] | Potency [9] | Potency [10] | Potency [11] | Potency [12] | outcome [20] | outcome [14] | Potency [15] | activity change % (negative = inhibition) [16] 3.59% | max response [17] -0.891% | outcome [18]

CCOC(=O)CBr
inactive: Potency [1] > 92 µM | Potency [2] > 92 µM | Potency [3] | Potency [4] | outcome [5] | Potency [19] | Potency [6] | Potency [7] | outcome [8] | Potency [9] | Potency [10] | Potency [11] | Potency [12] | Potency [13] | outcome [20] | outcome [14] | Potency [15] | activity change % (negative = inhibition) [16] -6.62% | max response [17] 2.21% | outcome [18]

Nc1ccc(-c2ccc(N)cc2)cc1
inactive: Potency [1] > 92 µM | Potency [2] > 92 µM | Potency [3] | Potency [4] | outcome [5] | Potency [19] | Potency [6] | Potency [7] | outcome [8] | Potency [9] | Potency [10] | Potency [11] | Potency [12] | Potency [13] | outcome [20] | outcome [14] | activity change % (negative = inhibition) [16] 12.4% | outcome [18]

OCCBr
inactive: Potency [1] > 92 µM | Potency [2] > 92 µM | Potency [3] | Potency [4] | outcome [5] | Potency [19] | Potency [6] | Potency [7] | Potency [9] | Potency [11] | Potency [12] | Potency [13] | outcome [20] | outcome [14] | Potency [15] | max response [17] -0.978% | outcome [18]

O=[N+]([O-])c1ccc(Cl)cc1
inactive: Potency [1] > 92 µM | Potency [2] > 92 µM | Potency [4] | outcome [5] | Potency [6] | Potency [7] | outcome [8] | Potency [9] | Potency [10] | Potency [11] | Potency [12] | Potency [13] | outcome [20] | outcome [14] | Potency [15] | activity change % (negative = inhibition) [16] 3.07% and -2.63% | max response [17] 5.34% and 1.87% | outcome [18]

O=[N+]([O-])c1cccc(O)c1
inactive: Potency [1] > 92 µM | Potency [2] > 92 µM | Potency [3] | Potency [4] | outcome [5] | Potency [19] | Potency [6] | Potency [7] | outcome [8] | Potency [9] | Potency [10] | Potency [11] | Potency [12] | outcome [20] | Potency [15] | activity change % (negative = inhibition) [16] 6.02% | max response [17] 6% | outcome [18]
